Measurements from PubChem BioAssay (NCI).
The panel holds about 83,000 compounds, 20% with a hit somewhere; the sample as a whole holds those more often.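 Each cell line was grown in a 96-well plate and treated with one concentration of compound for 48 hours. Values below 10 were considered active.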 Unmarked numbers belong to inactive results. Activity calls are given as the source filed them.

tested on: SK-MEL-5 melanoma; test: NCI-60 one-dose screen, 48 h (100 = growth as untreated, 0 = no growth, -100 = all killed); conditions: 10 µM unless noted
Description: Growth inhibition of the SK-MEL-5 human tumor cell line is measured as a screen for anti-cancer activity. Cells are grown in 96 well plates and exposed to the test compound for 48 hours. Compounds are tested at a single concentration, which is 10^-5 M for most compounds. The reported endpoint is percent growth (GI% or GIPRCNT), where numbers from 0 - 100% represent growth inhibition, and numbers from -100% - 0 represent cell death. For example, a value of 40 represents 60% growth inhibition. A value of 0 means no net growth occurred over the course of the experiment. A value of -40 indicates 40% of cells at the beginning of the experiment died by the end of the experiment. A value of -100 means all cells are dead at the end of the experiment.
NCI-60 Human Tumor Cell Lines Screen was performed using the standard one-dose NCI protocol, which is described in more detail at https://dtp.cancer.gov/discovery_development/nci-60/default.htm.
Compounds with GIPRCNT values below 10 were considered active. Activity score was based on GIPRCNT using the following formula: […]
Score is 0 for GIPRCNT values of 100 or above, 50 for GIPRCNT values of 0, and 100 for GIPRCNT values of -100.

| Compound | growth |
| --- | --- |
| Cc1ccc2nc(-c3ccc(N(C)C)c(Br)c3)cn2c1 | 77.9% |
| CC1Cc2ccccc2N1C(=O)c1ccc(C(=O)c2ccccc2)cc1 (stereo not given) | 74.2% |
| OCCN1CCN(CCCN2c3ccccc3Sc3ccc(C(F)(F)F)cc32)CC1 | -93.3% (active) |
| COC(=O)C1CCN(S(=O)(=O)c2ccc(-c3ccccc3)cc2)CC1 | 107% |
| N#CC1c2ccccc2C=CN1C(=O)N(c1ccccc1)c1ccccc1 (stereo not given) | 65.4% |
| O=C1NC(=O)/C(=C\c2ccco2)S1 | 99.9% |
| COC(=O)c1cc2oc(/C=N\NC(=O)c3cc4oc(C)c(C)c4[nH]3)cc2[nH]1 | 108% |
| Cc1c2oc3c(C)ccc(C(=O)OC(C)C4NC(=O)C(C(C)C)N(C)C(=O)CN(C)C(=O)C5CCCN5C(=O)C(C(C)C)NC4=O)c3nc-2c(C(=O)OC(C)C2NC(=O)C(C(C)C)N(C)C(=O)CN(C)C(=O)C3CCCN3C(=O)C(C(C)C)NC2=O)c(N)c1=O (stereo not given) | -92% (active) |
| COc1ccc(/C=C/C(=O)c2cccc(NS(C)(=O)=O)c2)cc1 | 90.4% |
| Oc1c(Cl)cc(Oc2cc(Cl)c(O)c(CN3CCOCC3)c2)cc1CN1CCOCC1 | 87.5% |
| CCC(=O)Nc1cc2c(cc1Cl)-c1ccccc1C2 | 93.5% |
| COc1ccc2cc(-c3nc4ccccc4[nH]3)c(=O)oc2c1 | 94.8% |
| Cc1[nH]c(=O)[nH]c(=O)c1CCSSCCc1c(C)[nH]c(=O)[nH]c1=O | 103% |
| CC(=O)Nc1cc(C(c2ccccc2)c2ccccc2)cc(C(c2ccccc2)c2ccccc2)c1C | 45.6% |
| C=C(CN1CCc2c([nH]c3ccccc23)C1)c1ccc(C(=O)Nc2ccon2)cc1 | 88% |
| CCCCCCCCCCCCC1CCCC(C)C1 (stereo not given) | 101% |
| COc1ccc2cc(C3=CC(=O)CCC3)ccc2c1 | 94.3% |
| COc1cc(C(=O)/C=C/c2cccc(Nc3ccnc4cc(Cl)ccc34)c2)cc(OC)c1OC | -45.5% (active) |
| CC(=O)N1N=C(c2ccc(Cl)cc2)CC1c1c(C)nn(-c2ccccc2)c1N(C)Cc1ccccc1 (stereo not given) | 70.3% |
| COc1ccc2c(c1)[n+](=O)c(C(=O)/C=C/c1cc(OC)c(OC)c(OC)c1)c(C)n2[O-] | 50.8% |

| Compound | growth |
| --- | --- |
| Cc1ccc(-c2csc(N)n2)cc1 | 97.1% |
| O=C1C=CC(=O)N1c1ccccn1 | 111% |
| CCCCCCCCCCCCCCCCCC1=NC(C)(CO)CO1 (stereo not given) | 97.1% |
| Oc1c(Cl)cc(Cl)c(Cl)c1Cc1c(O)c(Cl)cc(Cl)c1Cl | -72.7% (active) |
| Cc1cc(=O)[nH]c(/C(=N/Nc2ccccc2)C(=O)c2ccc(Cl)cc2)n1 | 92.4% |
| COc1cc(/C=C/C(=O)c2c(C)n([O-])c3ccc(Cl)cc3[n+]2=O)cc(OC)c1OC | 47% |
| O=C(Oc1cccc2ccccc12)c1ccccc1C(=O)c1ccccc1 | 96.6% |
| COc1cc(-c2nc3nc4sc(C)c(C)c4c(=O)n3[nH]2)cc(OC)c1OC | 55.3% |
| C#C[C@]1(O)CCC2C3CCc4cc(O)ccc4C3CC[C@@]21C (stereo not given in full) | 8.95% (active) |
| Cc1[nH]cnc1/C=C1\SC(N2CCCCC2)=NC1=O | 103% |
| NC(=O)c1cc(Cl)ccc1NC(=O)c1ccccc1-c1ccccc1 | 26.4% |
| COc1cc(C(=O)c2cc3c(cc2C)OCO3)cc(OC)c1OC | 0.803% (active) |
| COC(=O)CC1=C(c2ccc([N+](=O)[O-])cc2)CCC1=O | 103% |
| COc1cccc(/C=N\NC(=O)c2ccncc2)c1O | 58.8% |
| Nc1nc(SCc2cccnc2)c2ncn(C3OC(CO)C(O)C3O)c2n1 (stereo not given) | 99.5% |
| O=C(N/N=C/c1cccc(O)c1O)c1ccccc1 | 0.968% (active) |
| CCCCCCC(CC#N)(CCC)CCCC (stereo not given) | 105% |
| O=C(c1ccccc1)C(CN1CCCCC1)c1ccccc1 (stereo not given) | 58.8% |
| NS(=O)(=O)c1ccc(-n2ncc3c(NC4CCCCC4)ncnc32)cc1 | 88.1% |
| COc1cc2c(cc1OC)C(=O)/C(=C/c1cccc(OCC(=O)c3ccccc3)c1)C2 | 67.6% |
